Activity calls are given as the source filed them. Rule for the calls: active = hit-call score of the fitted dose curve at least 0.9, where 1 is the maximum; inconclusive = response in the unintended direction; inactive = score below 0.9.

Chain of Estrogen receptor (Homo sapiens) (P03372 whole entry, looked up, the tested form may be a part): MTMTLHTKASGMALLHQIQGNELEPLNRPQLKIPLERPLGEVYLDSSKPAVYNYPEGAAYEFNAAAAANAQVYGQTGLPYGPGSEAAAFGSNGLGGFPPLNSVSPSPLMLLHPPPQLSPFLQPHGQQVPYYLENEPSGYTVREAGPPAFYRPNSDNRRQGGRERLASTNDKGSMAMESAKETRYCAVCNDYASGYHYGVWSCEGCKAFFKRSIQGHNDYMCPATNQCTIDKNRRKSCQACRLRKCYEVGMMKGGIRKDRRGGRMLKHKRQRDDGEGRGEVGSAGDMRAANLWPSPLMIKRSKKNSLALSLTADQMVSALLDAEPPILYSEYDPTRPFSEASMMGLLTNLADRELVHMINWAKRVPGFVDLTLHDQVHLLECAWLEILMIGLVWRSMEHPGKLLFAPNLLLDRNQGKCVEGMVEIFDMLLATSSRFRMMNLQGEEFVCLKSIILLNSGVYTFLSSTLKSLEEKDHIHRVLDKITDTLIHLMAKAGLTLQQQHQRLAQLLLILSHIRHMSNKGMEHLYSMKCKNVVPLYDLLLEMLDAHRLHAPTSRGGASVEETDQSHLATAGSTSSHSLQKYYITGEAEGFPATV

The experiment has as its target Estrogen receptor (Homo sapiens) (UniProt P03372). Nature of the experiment: OT_ER_ERaERa_1440: Odyssey Thera (OT) 24-hour HEK293T Protein-Complementation Assay for Estrogen Receptor-alpha/-alpha Homodimer (AID 2283349).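 Note: hits raise fluorescence above DMSO for agonists and antagonists alike.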 In a few lines:
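HEK293T, stable ERα LBD (aa 310-547) homodimer PCA; 24 h compound exposure; mean fluorescence intensity (nuclear for agonists, nuclear plus cytoplasmic for antagonists) vs vehicle; positive fitting direction, DMSO baseline.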
For `[Na+]`, the outcome was inactive.

As for `CN(C)C(=O)Nc1ccccc1`, the call was inactive.

For `c1ccc2scnc2c1`, the outcome was inactive.

As to `CC1=CCC(C(C)(C)O)CC1` (stereo not drawn), the result was inactive.

On to `COC(=O)c1cccc(C(=O)OC)c1`, for which the compound was called inactive.

As to `CC(=O)c1ccc(O)cc1`, the result was inactive.

Turning to `CC(C)(C)C1CCC(O)CC1` (stereo not drawn), the compound was called inactive.

For `CCC(C)(CCCC(C)C)OC(C)=O` (stereo not drawn), the outcome was inactive.

Regarding `CCCO`, the outcome was inactive.

As for `C=CC(C)CCCC(C)(C)O` (stereo not drawn), the compound was called inactive.

Usually AC50 stands for the concentration at which the activity in the assay is half-maximal. With `FC(F)(F)c1ccc(Cl)c(Cl)c1`, the AC50 was 12 µM (active).

Take `CC(=O)OC(C)(C)C`: the result was inactive.

On to `CC(=O)C1=C(C)[C@@H]2C[C@@]3(C1)[C@H](C)CC[C@H]3C2(C)C`, for which the AC50 was 72.1 µM (active).

For the compound `CCCCC(CC)COCCO` (stereo not drawn), the compound was classed as inactive.

For the compound `c1ccc(Cc2ccccc2)cc1`, the outcome was inactive.

As to `CCCCCCCCCO`, the compound was called inactive.

For `CCCCN(CCCC)CCCCCCN(CCCC)CCCC`, the result was inactive.

In the case of `CN(C)C`, the outcome was inactive.

Consider `CCCC1CCC(=O)CC1`, for which the result was inactive.

For `CC(CCO)CC(C)(C)C` (stereo not drawn), the compound was called inactive.

As to `OC[C@H]1O[C@@H](O[C@H]2[C@H](O)[C@@H](O)[C@H](O)O[C@@H]2CO)[C@H](O)[C@@H](O)[C@H]1O`, the compound was called inactive.

On to `COC(=O)c1ccc(C(=O)OC)cc1`, for which the compound was called inactive.

On to `CCCCCCCCCCOC(=O)c1ccccc1C(=O)OCCCCCCCC`, for which the call was inactive.

In the case of `CC(C)N(c1ccccc1)C(C)C`, the outcome was inactive.

As to `COc1ccc2[nH]cc(CCNC(C)=O)c2c1`, the compound was classed as inactive.

On to `CCCC(O)C(CC)CO` (stereo not drawn), for which the call was inactive.

Consider `CCCO[Si](OCCC)(OCCC)OCCC`, for which the compound was called inactive.

For the compound `CC1COC(=O)O1` (stereo not drawn), the outcome was inactive.

`CCCCOCCOCCO`: the result was inactive.

As for `CCC(C)COC(=O)CC(C)C` (stereo not drawn), the outcome was inactive.

Turning to `C=CCCCCCCCCC(=O)OCC`, the outcome was inactive.

Turning to `CCCCCCCCCCCCN1CCOCC1`, the compound was classed as inactive.

Take `O=C(OCc1ccccc1)c1ccccc1O`: the call was inactive.

(Values after PubChem BioAssay (EPA / NIEHS).)
